Laboratory results reported in PubChem BioAssay AID894 (National Center for Advancing Translational Sciences (NCATS), 2007).
Hit rate of the full screen: of about 150,000 compounds, about 6,500 (4.3%) were called active. About 12% were inconclusive and are not listed. The entries come from a sample that favours actives as a whole. Unmarked numbers belong to inactive results. Calls come from the whole dose curve; as a rule, active = well fitted inhibition curve with a large enough effect (not every such curve was filed as active); inconclusive = small, poorly fitted or top-dose-only effect, or another doubt; inactive = no such curve, though single readings can be large or run the other way.

target: 15-hydroxyprostaglandin dehydrogenase [NAD(+)] (Homo sapiens) (UniProt P15428); assay: qHTS Assay for Inhibitors of HPGD (15-Hydroxyprostaglandin Dehydrogenase); conditions: purified HPGD, NADH fluorescence kinetic, PGE2 substrate; activity change, negative = inhibition: stronger effect = lower value
Sequence (P15428 whole entry, looked up): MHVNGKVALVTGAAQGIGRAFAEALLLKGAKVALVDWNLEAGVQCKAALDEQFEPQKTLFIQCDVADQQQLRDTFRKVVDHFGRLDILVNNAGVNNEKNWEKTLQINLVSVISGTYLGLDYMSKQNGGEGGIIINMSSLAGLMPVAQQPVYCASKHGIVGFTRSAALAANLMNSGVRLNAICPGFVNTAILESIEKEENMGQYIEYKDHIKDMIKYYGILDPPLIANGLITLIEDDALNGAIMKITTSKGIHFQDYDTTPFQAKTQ
Outline: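 NADH formation kinetics: reaction with 30 uM PGE2 and 1 mM NAD+ (final), 20 nM enzyme, Tris-HCl pH 8 with Tween 20, after 15 min compound preincubation at room temperature. Fluorescence change, last versus first of five reads.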
% is set by controls: 0 for no effect and ±100 for the full control effect; potency is the fitted concentration of half-maximal effect.

Row | SMILES | activity change, negative = inhibition [%] | Potency
1 | Cc1ccc(NC(=O)CSCC(=O)NC2CCCCC2)cc1 |  | 15.8 µM (active)
2 | Cc1cc(C)c(C#N)c(SCS(=O)c2ccc(C(C)(C)C)cc2)n1 (stereo not given) |  | 15.8 µM (active)
3 | c1ccc(CSc2nnc(-c3ccco3)n2Cc2ccccc2)cc1 | -25.4 | 
4 | Cc1cc(C)cc(NC(=S)NCCCN2CCOCC2)c1 | -3.2 | 
5 | Cc1cc(-c2ccc(/C=N/n3cnnc3)o2)c([N+](=O)[O-])cc1C |  | 10 µM (active)
6 | Cn1nnc(NC(=O)CSc2ncn[nH]2)n1 | -3.42 | 
7 | COc1ccc(N2C(=O)C(O)C2c2ccc(C)cc2)cc1 (stereo not given) | -14.1 | 
8 | COc1ccc2c(CC(=O)OCC(=O)Nc3ccccc3[N+](=O)[O-])coc2c1 | -21.4 | 
9 | N#Cc1ccccc1NC(=O)c1cccc(COc2ccc(Cl)cc2Cl)c1 | -14.4 | 
10 | COC(=O)/C(C#N)=C/c1occc1C | -10.9 | 
11 | O=C(Nc1nc2ccccc2s1)c1ccc2c(c1)OCO2 | -20.6 | 
12 | COCCCN(C(=S)Nc1c(C)cc(C)cc1C)C(C)c1ccncc1 (stereo not given) | -0.352 | 
13 | CN(C)c1ccc(/C=N/N(Cc2ccccc2)c2ccccc2)cc1 | -11.9 | 
14 | CCCCNS(=O)(=O)c1ccc2nc(SCC(=O)Nc3cc(C)cc(C)c3)[nH]c2c1 | -21.1 | 
15 | CCN(CC)CCNCc1ccc(OCc2ccc(Cl)nc2)c(OC)c1 | -2.75 | 
16 | Cc1ccc(Cc2c(C)nc3nc(SCC(=O)NCCN4CCOCC4)nn3c2C)cc1 | -11.4 | 
17 | CSc1nc(-c2ccco2)nn1C(=O)CCc1ccccc1 | -14 | 
18 | O=C(Nc1cccc(C(=O)N2CCCC2)c1)c1ccccc1 | -13.5 | 
19 | Cc1ccc(C(C)NC(=O)Cn2nc(C)c([N+](=O)[O-])c2C)cc1 (stereo not given) | -5.59 | 
20 | Cc1cccc(C(=O)N2CCCN(C(=O)c3cccc(C)c3)CC2)c1 | 4.89 | 
21 | O=C(Cn1cnc2c(cnn2-c2ccccc2)c1=O)NCc1ccccc1 | -9.12 | 
22 | O=C(COc1ccccc1F)NNC(=O)c1ccc(N2CCCCC2)c([N+](=O)[O-])c1 | -21.3 | 
23 | NC(=O)c1c(NC(=O)CSc2nnc(-c3ccco3)n2N)sc2c1CCCC2 |  | 14.1 µM (active)
24 | CCN(CC)S(=O)(=O)c1cccc(C(=O)Nc2ccccc2)c1 | 0.0347 | 
25 | CC1(C)CC(CCC(=O)Nc2ccccc2Cl)C(=O)O1 (stereo not given) | -12.3 | 

Row | SMILES | activity change, negative = inhibition [%] | Potency
26 | Cc1ccc(C(=O)N2CCCC2)c(F)c1F |  | 10 µM (active)
27 | COc1cc(NC(=O)c2ccccc2NS(=O)(=O)c2ccc(Cl)s2)cc(OC)c1 | -5.94 | 
28 | Cc1cc(F)ccc1S(=O)(=O)N1CCCOC1CNC(=O)C(=O)NCCC1=CCCCC1 (stereo not given) | -6.01 | 
29 | CN(C)C(CNC(=O)c1ccc(S(=O)(=O)NCc2ccco2)cc1)c1ccccc1 (stereo not given) | -10.1 | 
30 | Cc1ccc(Cn2nnc3c(=O)n(CC(=O)N4CCCCC4)cnc32)cc1 | -22 | 
31 | CCN(C(=O)COc1cccnc1[N+](=O)[O-])C1CCS(=O)(=O)C1 (stereo not given) | -10.7 | 
32 | CSc1nc(C)cc(SC(C(C)=O)C(=O)Nc2ccccc2)n1 (stereo not given) |  | 25.1 µM (active)
33 | CCCCS(=O)(=O)N1C2=NC(C(=O)OC)=C(C(=O)OC)[C@@H]3N(Cc4ccccc4)c4ccccc4[C@]23C[C@H]1C(=O)OC | -6.02 | 
34 | CCCCC/C=C\CC1OC1CCCCCCCC(=O)O (stereo not given) | -7.93 | 
35 | O=C(CSCc1ccc(Cl)cc1)N1CCCCC1 |  | 15.8 µM (active)
36 | COc1nc(N(C)C)nc(N2CC(=O)N(CCNS(=O)(=O)c3ccc(C)cc3)C2=N)n1 | -10.5 | 
37 | COc1cccc([C@@H]2Oc3ccc(Br)cc3C(=O)[C@H]2OC(=O)NCc2ccc3c(c2)OCO3)c1 | -12.1 | 
38 | CNC(=O)CN1C(=O)c2ccccc2S1(=O)=O | 0.566 | 
39 | O=C(/C=C/c1cccc([N+](=O)[O-])c1)NCCSCc1ccco1 |  | 25.1 µM (active)
40 | C=CCC1CCC(=O)N2CCCC12 (stereo not given) | -1.41 | 
41 | O=C(/C=C/c1cccs1)NCc1cccnc1 | -9.43 | 
42 | NS(=O)(=O)c1ccc(CCNC(=O)Nc2ccc(Cl)cc2)cc1 | -8.27 | 
43 | N#Cc1ccc(C(=O)Nc2nc(-c3cccs3)c(C(=O)C(F)(F)F)s2)cc1 | 3.33 | 
44 | O=C(Oc1ccccc1C(=S)N1CCCCC1)c1cc([N+](=O)[O-])cc([N+](=O)[O-])c1 |  | 14.1 µM (active)
45 | CCC(C)NC(=O)c1ccccc1NC(=O)c1ccccc1N(C)S(C)(=O)=O (stereo not given) | 1.34 | 
46 | CN(C)c1ccc(/C=N\S(=O)(=O)c2ccccc2)cc1 | -10.7 | 
47 | CC(O)c1nc2ccccc2n1Cc1ccc([N+](=O)[O-])cc1 (stereo not given) | -6.78 | 
48 | O=C(Cc1ccc(-c2ccccc2)cc1)NC(c1ccccc1)c1ccccc1 |  | 12.6 µM (active)
49 | CC(=O)NNC1=Nc2ccccc2N(C)C(C)C1 (stereo not given) | 0.367 | 
50 | CCCCN1C(=O)c2ccc(C(=O)Nc3ccc(S(=O)(=O)N(C)C)cc3)cc2C1=O | -11.6 | 

Row | SMILES | activity change, negative = inhibition [%] | Potency
51 | CC(Oc1ccccc1F)C(=O)NN (stereo not given) | -6.91 | 
52 | Cn1ncc2c(Nc3cccc4ccccc34)ncnc21 | -9.06 | 
53 | Cc1ccc(C2CC(=O)NC(SCC(=O)OCc3ccccc3)=C2C#N)o1 (stereo not given) | -25.8 | 
54 | O=c1cc(CSc2ccccn2)nc(N2CCN(c3ccccc3)CC2)[nH]1 | -4.21 | 
55 | Cc1ccc(SCC(=O)Nc2ncc(C)s2)cc1 | -20.4 | 
56 | Cc1ccc(C)c(NC(CC(=O)c2ccccc2)C(=O)OCC(=O)c2cccs2)c1 (stereo not given) | -4.17 | 
57 | N#Cc1ccccc1-n1c(N)c(C(=O)N2CCCC2)sc1=S |  | 25.1 µM (active)
58 | O=C(COC(=O)c1cc(-c2cccs2)nn1-c1ccccc1)Nc1cc([N+](=O)[O-])ccc1Cl | -0.873 | 
59 | CCOC(=O)c1c(NC(=O)CSc2nnc(CN3CCOCC3)n2C)sc2c1CCCC2 | -2.63 | 
60 | c1nc(COc2nsnc2N2CCOCC2)cs1 |  | 31.6 µM (active)
61 | CSc1c(SCc2ccccc2)cnn(Cc2ccccc2)c1=O |  | 25.1 µM (active)
62 | S=c1[nH]nc(SCc2ccccc2Cl)c2[nH]cnc12 |  | 1.26 µM (active)
63 | O=[N+]([O-])c1cc(S(=O)(=O)N2CCCC2)ccc1NN=C1CCCC1 | -4.68 | 
64 | CCc1nnc(NC(=O)CCN(c2ccc(C)cc2)S(=O)(=O)c2ccccc2)s1 | -10.2 | 
65 | CCCCCCC(=O)N(O)C1CC(=O)N(c2ccccc2)C1=O (stereo not given) |  | 15.8 µM (active)
66 | Cc1cccc(Nc2ccccc2C(=O)NCc2ccco2)c1C | -6.4 | 
67 | CCOC(=O)C1=NO[C@@]2(C=C(Br)C(=O)[C@H]3O[C@H]32)C1 | -23 | 
68 | CCC(C)NC(=O)c1cc(Cl)ccc1OC (stereo not given) | -11.4 | 
69 | CCn1c(Cc2cccs2)nnc1SCC(=O)c1ccc(C)cc1 |  | 15.8 µM (active)
70 | O=C(NC1CC1)c1cccc(Br)c1 | -26.7 | 
71 | O=C(CN1C2=NCCN2c2ccccc21)c1cccs1 | -3.36 | 
72 | CC1=C(C/C=C(\C)CCCC(C)CCCC(C)CCCC(C)C)C(=O)c2ccccc2C1=O (stereo not given) | -10.7 | 
73 | Cc1c(/C=N/N2C(=O)C3C4C=CC(C4)C3C2=O)c2ccccc2n1C (stereo not given) | -1.58 | 
74 | CC(CNc1ccc([N+](=O)[O-])c2cccnc12)Nc1c([N+](=O)[O-])cc(C(F)(F)F)cc1[N+](=O)[O-] (stereo not given) | -20.4 | 
75 | Cc1nn(-c2ccccc2)c2sc(C(=O)N(Cc3ccco3)C(C)C(=O)NC(C)(C)C)cc12 (stereo not given) | -12.4 | 

Row | SMILES | activity change, negative = inhibition [%] | Potency
76 | CCCc1cc(=O)[nH]c(SCc2cc(=O)oc3c(C)c(C)ccc23)n1 |  | 3.55 µM (active)
77 | Cc1ccc(C(=O)NCC2CCCO2)o1 (stereo not given) | -12 | 
78 | CC(NC(=O)CCC(=O)N1CCN(S(=O)(=O)c2ccc(Cl)cc2)CC1)c1ccccc1 (stereo not given) | -5.29 | 
79 | Cc1ccc(NC(=S)NC2CCCC2)cc1 | -9.46 | 
80 | O=C(NN1C(=O)C2C3C=CC(O3)C2C1=O)c1ccncc1 (stereo not given) | 2.88 | 
81 | O=C(c1cccc(S(=O)(=O)N2CCOCC2)c1)N1CCOCC1 | -2.21 | 
82 | COc1cc(OC)c(-n2cc(-c3ccc(Cl)cc3)[nH]c2=O)cc1Cl |  | 7.08 µM (active)
83 | Cc1ccnc(-n2sc3ccccc3c2=O)n1 |  | 0.794 µM (active)
84 | CCCN=C1NC(=O)C(CC(=O)NCCc2ccc(OC)c(OC)c2)S1 (stereo not given) | -5.13 | 
85 | COc1ccc(O[C@H]2C=C[C@@H](c3ccccc3)O[C@@H]2CO/N=C/C[C@@H]2C=C[C@H](OC(C)=O)[C@@H](COC(C)=O)O2)cc1 | -8.59 | 
86 | COC(=O)Cc1ccc(OCC(=O)Nc2ccc(OC(F)(F)F)cc2)cc1 | -9.9 | 
87 | Cc1ccc(Nc2ccc(C(N)=O)cc2[N+](=O)[O-])cc1 | -24.4 | 
88 | O=C(Nc1ccc2c(c1)CCC2)c1cccc(S(=O)(=O)Nc2ccccc2Cl)c1 | -11.7 | 
89 | Cn1c(=NC(=O)CSCC(=O)N2CCOCC2)sc2ccccc21 | -16.8 | 
90 | COC(=O)c1ccc(CSc2nc3cc(Cl)ccc3o2)cc1 | -20.6 | 
91 | O=C(Cc1cc(=O)[nH][nH]1)N/N=C/c1ccccc1[N+](=O)[O-] | -14.9 | 
92 | COc1ccc(CCN(C(=O)COc2ccccc2)c2nc(-c3ccccc3)cs2)cc1OC | -5.33 | 
93 | Cc1cc(=O)oc(C)c1C(=O)N1CCCCC1 | -2.92 | 
94 | CCOc1ccc2nc(C(=O)N3CCCC(C)C3)sc2c1 (stereo not given) |  | 7.94 µM (active)
95 | CCOc1cc(-c2noc(CCC(=O)N3CCOCC3)n2)ccc1OC | -8.81 | 
96 | O=C(CNS(=O)(=O)c1ccccc1)NCC(=O)OCc1ccccc1F | 0.393 | 
97 | CCNc1nc(NC(C)C)nc(N2CC(=O)N(CC(=O)OCC)C2=N)n1 | -1.19 | 
98 | O=C(O)c1cccc(S(=O)(=O)NCCO)c1 | -3.87 | 
99 | C=CCNC(=O)/C(=C\c1cccc([N+](=O)[O-])c1)NC(=O)c1ccccc1 | -14.6 | 
100 | CC(C)(C)c1ccc(Oc2ccc(N)cc2)cc1 |  | 28.2 µM (active)
